Screening data deposited in PubChem BioAssay by several laboratories.
EBNA-1 inhibitor = blocks EBNA-1 binding to DNA; EBNA-1 DNA binding, fluorescence polarization; inhibition, % at 14.8 µM; actives 0.34% (n = 300,000); AID 1950; in the data active = inhibition above about 28%
dFosB act-1 = activators of mouse delta FosB homodimer | AID 493131 | activation, % at 25 µM | P13346 | purified delta FosB, TAMRA-CDK5 oligo fluorescence polarization; percent of positive-control signal above neutral wells | actives 0.99% (n = 340,000);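 active = mean activation above about 17%, with every replicate also reaching it, limit read from the data, passing the limit was not always enough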
Target sequence (P13346 whole entry, looked up): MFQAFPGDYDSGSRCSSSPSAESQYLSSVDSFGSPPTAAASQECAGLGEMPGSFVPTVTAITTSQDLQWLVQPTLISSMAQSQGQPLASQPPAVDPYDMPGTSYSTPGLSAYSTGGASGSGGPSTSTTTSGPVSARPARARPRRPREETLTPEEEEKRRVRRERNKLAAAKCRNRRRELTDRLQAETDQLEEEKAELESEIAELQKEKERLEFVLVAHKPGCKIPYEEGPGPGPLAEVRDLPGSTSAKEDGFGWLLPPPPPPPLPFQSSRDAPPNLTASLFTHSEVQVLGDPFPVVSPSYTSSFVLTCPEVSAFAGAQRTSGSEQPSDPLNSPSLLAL
NLRP3 yeast inh = inhibitors of NALP3 inflammasome in yeast; inhibition, % at 10 µM; Yeast reconstituted NLRP3/ASC/caspase-1, beta-gal luminescence, 24 h; actives 0.39% (n = 330,000);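 active = inhibition of 50% or more; inactive = inhibition below 50%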;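 also: plate controls were induced DMSO wells for no effect and uninduced yeast grown without galactose for full effect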
PolyA inh = yeast polyadenylation inhibition | AID 1875 | activity score, % at 12 µM | actives 0.02% (n = 300,000) | S. cerevisiae SKY197-pL101 polyadenylation reporter, beta-gal luminescence; efflux-impaired pdr1/pdr3 knockout yeast; score 100 = 6 SD above DMSO;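 active = lowest replicate activity score at least 50, where 100 means six control SD above control mean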;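 also: yeast exposed to compound for 9 h at 30 °C; higher score means more reporter readthrough which indicates perturbed polyadenylation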
NALP1 inh = NALP1 inhibition; inhibition, % at 10 µM; actives 0.61% (n = 280,000); S. cerevisiae NALP1/ASC/caspase-1 growth, X-gal OD620, 72 h; in the data active = inhibition mostly above about 24%, no sharp cut-off; inactive = mostly below about 32%
ZTA counter = counter-screen for EBNA-1 inhibitors: inhibitors of Epstein-Barr virus ZTA. P03206. ZTA-DNA binding, fluorescence polarization. inhibition, % at 11 µM. actives 0.15% (n = 320,000). AID 2234; in the data active = inhibition above about 33%
dFosB act-2 = activators of mouse delta FosB homodimer DNA binding. shares compounds with dFosB act-1. 2,400 tested, under 10 active. activation, % at 24.9 µM. purified delta FosB, TAMRA-CDK5 oligo fluorescence polarization; normalised: neutral wells 0, positive control 100. AID 588690;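 active = highest replicate activation at or above 34% and every replicate reaching that threshold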;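 also: higher polarization means more probe DNA bound by delta FosB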
The depositor's hits bear a star; x = no result shown. Most compounds without a hit are left out; they make up all but 2.2% or so of the library.

SMILES	EBNA-1 inhibitor	dFosB act-1	NLRP3 yeast inh	PolyA inh	NALP1 inh	ZTA counter	dFosB act-2
Cc1cc(C)c2nc(N(CCN(C)C)C(=O)c3ccc4ccccc4c3)sc2c1	-11	21*	12	16	22	4	6
CCCc1ccc(-c2cc(C(=O)NCCc3ccc(S(N)(=O)=O)cc3)c3ccccc3n2)cc1	-3	11	23	2	15	-1	x
CC(OC(=O)c1cccc([N+](=O)[O-])c1)C(=O)NCc1ccc2c(c1)OCO2 (configuration not stated)	6	-1	11	7	7	2	x
COc1cc(OC)cc(C(=O)OC/C(O)=C(\C#N)c2nc3ccccc3[nH]2)c1	3	40*	15	1	x	2	4
CCOC(=O)C1CCCN(C(=O)c2cc(S(=O)(=O)N(C)C)ccc2N2CCCC2)C1 (configuration not stated)	-5	4	13	-10	x	12	x
O=C(COC(=O)/C=C/c1ccc(OC(F)F)cc1)NC1CCCCCC1	x	-7	29	x	x	x	x
CC(C)C(NC(=O)c1ccc(Cl)c([N+](=O)[O-])c1)C(=O)NCc1ccccn1 (configuration not stated)	x	0	14	x	x	x	x
CCN(CC(=O)Nc1ccc(NC(C)=O)cc1)C(=O)/C=C/c1cn(-c2ccccc2)nc1-c1ccc(F)cc1	5	21*	3	16	x	1	1
CC(C)C[C@H](NC(=O)OC(C)(C)C)C(=O)N[C@@H](CO)[C@H](O)[C@@H]1C[C@@H]1C(=O)N(C)C	-11	2	-7	2	26	20	x
O=C(CSc1nnc(-c2ccco2)o1)Nc1cccc([N+](=O)[O-])c1	5	41*	11	18	23	-4	-12
CC(=O)c1cccc(NC(=O)c2cc(-c3ccc(F)cc3)on2)c1	-5	25*	-9	-23	-2	23	1
COc1ccc(/C=C(\C#N)C(=O)OCC(=O)Nc2c(C)cccc2C)cc1	18	14	24	3	25	-8	x
O=C1C(c2ccccc2)SC(=Nc2ccccc2)N1S(=O)(=O)c1ccccc1 (configuration not stated)	4	21*	13	29	13	-1	4
CCN(CC)CCN(C(=O)c1ccc2c(c1)CCCC2)c1nc2c(C)cccc2s1	-6	29*	21	14	13	-9	-5
O=C(Nc1cc(Cl)ccc1C(=O)O)c1ccc(CN2C(=O)c3ccccc3C2=O)cc1	-4	9	x	-4	x	4	x
COc1ccccc1-c1nnc(NC(=O)c2ccc3c(c2)OCO3)s1	8	59*	9	-1	-3	16	2
O=C(N/N=C/c1ccco1)c1cc(-c2ccc(Cl)cc2)n[nH]1	3	25*	8	37	x	-17	3
CCCCn1c(N)c(N(CCC(C)C)C(=O)C2CC(=O)N(c3cccc(SC)c3)C2)c(=O)[nH]c1=O (configuration not stated)	8	40*	16	14	x	-19	6
O=C(/C=C/c1ccc(Cl)cc1)NC(=S)Nc1ccc(NC(=O)c2ccco2)cc1	25	85*	x	-14	24	6	0
CCCCOc1ccc(C(=O)NNC(=O)c2cnccn2)cc1OC	x	-4	13	x	x	x	x
Fc1cccc(Cl)c1/C=N/n1c(-c2cccnc2)n[nH]c1=S	-2	1	25	0	-8	-11	x
COc1ccc(NCc2ccc(OC)c(Cn3ccnc3)c2)c(OC)c1	9	-9	30	-6	6	-1	x
Cc1noc(C(=O)Nc2ccc(F)c(Cl)c2)c1Cl	4	24*	3	-4	2	12	4
COc1ccccc1NC(=O)c1sc2ncn(CC(=O)Nc3ccccc3)c(=O)c2c1C	-3	49*	25	0	9	11	1
COc1cccc(C2NC(c3cccc(OC)c3O)C(C)C(=O)C2C)c1O (configuration not stated)	-10	-4	13	7	10	-11	x
CCOC(=O)c1c(CSC(=N)N)n(-c2ccc(C)cc2)c2cc(Br)c(OC(C)=O)cc12	-1	37*	3	-3	-4	-4	2
Cc1ccc(OCC(=O)Nc2ccc(-c3nc4ncccc4o3)cc2)c(C)c1	0	73*	4	-8	-2	-9	0
